Bioassay records: PubChem BioAssay, The Scripps Research Institute Molecular Screening Center
An excerpt weighted towards active compounds, which were near 2.5% of everything screened.
ASK1 inh = ASK1 kinase inhibitors, primary screen, biochemical, AlphaScreen. Mitogen-activated protein kinase kinase kinase 5 (Homo sapiens), Q99683. AlphaScreen MKK6 phosphorylation by ASK1, luminescence. inhibition, % at 7.44 µM. hit rate 0.99% among 22,000; in the data active = inhibition above about 35%;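 also: 0% = median of compound wells and 100% = no enzyme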
Target sequence (Q99683 whole entry, looked up): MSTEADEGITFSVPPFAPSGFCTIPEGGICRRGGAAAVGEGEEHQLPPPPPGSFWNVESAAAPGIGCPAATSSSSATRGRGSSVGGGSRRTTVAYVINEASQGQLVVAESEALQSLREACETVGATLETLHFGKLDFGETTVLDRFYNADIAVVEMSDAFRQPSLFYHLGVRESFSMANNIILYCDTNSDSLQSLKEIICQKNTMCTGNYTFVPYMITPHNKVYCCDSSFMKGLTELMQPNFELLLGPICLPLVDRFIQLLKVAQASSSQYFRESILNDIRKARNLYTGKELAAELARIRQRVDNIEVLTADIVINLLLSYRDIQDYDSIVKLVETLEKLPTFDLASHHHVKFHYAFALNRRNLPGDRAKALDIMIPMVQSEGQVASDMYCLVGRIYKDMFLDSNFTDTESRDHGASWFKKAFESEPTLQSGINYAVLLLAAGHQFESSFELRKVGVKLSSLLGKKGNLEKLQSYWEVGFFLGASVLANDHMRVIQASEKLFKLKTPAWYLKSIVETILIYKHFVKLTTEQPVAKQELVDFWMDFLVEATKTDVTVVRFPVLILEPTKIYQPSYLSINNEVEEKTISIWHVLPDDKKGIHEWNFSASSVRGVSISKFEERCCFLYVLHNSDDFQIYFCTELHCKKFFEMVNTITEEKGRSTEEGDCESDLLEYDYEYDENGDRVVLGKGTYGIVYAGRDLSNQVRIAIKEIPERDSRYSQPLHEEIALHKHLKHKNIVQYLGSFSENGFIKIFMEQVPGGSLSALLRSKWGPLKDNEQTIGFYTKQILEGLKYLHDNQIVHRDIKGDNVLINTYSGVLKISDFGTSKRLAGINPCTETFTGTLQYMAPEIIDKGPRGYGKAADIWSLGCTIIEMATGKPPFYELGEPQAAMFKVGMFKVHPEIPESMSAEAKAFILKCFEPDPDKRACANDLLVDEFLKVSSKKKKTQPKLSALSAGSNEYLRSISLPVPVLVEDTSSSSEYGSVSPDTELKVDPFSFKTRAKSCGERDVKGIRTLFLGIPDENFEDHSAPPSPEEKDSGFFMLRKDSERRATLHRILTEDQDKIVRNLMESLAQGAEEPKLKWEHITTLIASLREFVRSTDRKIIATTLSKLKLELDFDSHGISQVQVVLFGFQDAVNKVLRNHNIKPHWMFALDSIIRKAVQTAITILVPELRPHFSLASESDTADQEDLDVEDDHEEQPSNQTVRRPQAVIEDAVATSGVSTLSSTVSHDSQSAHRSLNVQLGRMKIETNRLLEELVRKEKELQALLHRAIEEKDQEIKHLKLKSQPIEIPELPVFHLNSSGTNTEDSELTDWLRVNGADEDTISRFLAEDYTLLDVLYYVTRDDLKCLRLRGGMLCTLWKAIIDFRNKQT
ULK1 primary = ULK1 kinase inhibitors, primary screen, biochemical, AlphaScreen. AlphaScreen Atg13 phosphorylation by ULK1, luminescence. Serine/threonine-protein kinase ULK1 (Homo sapiens), O75385. hit rate 1.9% among 30,000. inhibition, % at 5.96 µM; in the data active = inhibition above about 43%;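 also: 0% = median of compound wells and 100% = no enzyme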
An asterisk follows results filed as active; nt = no result shown.

SMILES	ASK1 inh	ULK1 primary
Nc1nc(Cl)cc(NCCCN2CCCC2=O)n1	0	9
CS(=O)(=O)Nc1ccc(-c2ccnc(Nc3ccc(N4CCC(O)CC4)cc3)n2)cc1	-16	75*
c1cnc(Nc2nc(Nc3ccc(N4CCOCC4)cc3)c3ncn(C4CCCCC4)c3n2)nc1	-2	2
CC[C@@H](C(=O)O)C1O[C@@H]([C@@H](C)[C@H](O)[C@H](C)C(=O)[C@H](CC)[C@H]2O[C@]3(C=C[C@@H](O)[C@]4(CC[C@@](C)([C@H]5CC[C@](O)(CC)[C@H](C)O5)O4)O3)[C@H](C)C[C@@H]2C)[C@@H](C)C[C@@H]1C (some centres not stated)	nt	-9
c1cc(-c2cncc(N3CCOCC3)c2)nc(Nc2ccc(-n3cncn3)cc2)n1	17	11
Cc1noc(C)c1-c1nc(N)c2ncn(C3CCCCC3)c2n1	2	2
CN(C)CCCc1cc(-c2cn[nH]c2)ccc1NC(=O)C1COc2ccccc2O1 (configuration not stated)	-4	4
CCCNc1nc(N2CCN(c3ccccn3)CC2)nc2c1ncn2-c1ccsc1	16	5
O=C(NCCN1CCOCC1)c1cccc(NCCN2CCOCC2)n1	-5	-4
CC(=O)c1cccc(-c2cc(Nc3ccc(N4CCOCC4)cc3)nc(N)n2)c1	8	8
O=C(Nc1ccc2[nH]ncc2c1)[C@H]1CCCN1	-12	45*
c1ccc(CNc2nc(Nc3ccccc3)nc3c2ncn3-c2ccsc2)cc1	13	-38
N#Cc1cc(-c2ccnc(Nc3ccc(N4CCOCC4)cc3)n2)cc(N2CCNCC2)c1	35	78*
c1ccc(OCCNc2nc(Nc3ccc(-n4ccnc4)cc3)nc3nc[nH]c23)cc1	-10	53*
CC(C)n1cnc2c(Nc3ccc(Oc4ccccc4)cc3)nc(Nc3cccnc3)nc21	15	8
Cc1nc(C)n(-c2ccc(Nc3nccc(-c4cc(F)cc(-c5cnoc5)c4)n3)cc2)n1	34	45*
O=C(NCCCN1CCCC1=O)C1CCN(c2ccc(N3CCC(N4CCOCC4)CC3)nn2)CC1	-17	7
O=C(NCc1ccccc1)c1ccnc(Nc2cnccn2)c1	-2	0
FC(F)(F)c1cccc(CCNc2nccc(Nc3ccncn3)n2)c1	10	-6
O=C1CCCN1CCCNc1nc(Nc2ccccc2)nc2nc[nH]c12	-17	46*
O=C(NCC(O)c1ccc(F)cc1)c1cncc(-c2ccc3[nH]ncc3c2)c1 (configuration not stated)	-2	17
OCCNc1ncnc2nc(-c3ccc(N4CCOCC4)nc3)[nH]c12	-3	5
O=C(O)c1ccccc1-c1c2cc(I)c(=O)c(I)c-2oc2c(I)c(O)c(I)cc12	nt	26
CNC(=O)c1cc(F)ccc1Nc1cc(Nc2ccc(N3CCCC3=O)cc2)ncc1C(F)(F)F	12	73*
Cc1cnc(Nc2ccc(-n3ccnc3)cc2)nc1NCCOc1ccccc1	11	34
SMILES	ASK1 inh	ULK1 primary
Cc1cc(NCCO)nc(-c2ccc(C(=O)N3CCN(C)CC3)cc2)n1	-12	9
CCCNc1nc(N2CCN(c3ccccn3)CC2)ncc1C	-3	0
NC(=O)c1ccccc1Nc1ccnc(Nc2ccc(N3CCOCC3)cc2)c1	9	10
NCCNC(=O)c1cnccc1Nc1ccc2[nH]ncc2c1	-14	1
COc1cc(Nc2nccc(NCCCN3CCCC3=O)n2)cc(OC)c1OC	-1	52*
CC(C)n1cnc2c(NCCN3CCOCC3)nc(Cl)nc21	-11	4
Cc1noc(C)c1-c1nc(Nc2ccc(N3CCOCC3)cc2)c2ncn(C3CCCCC3)c2n1	7	50*
c1cc(Nc2cc(Nc3ccc4c(c3)OCO4)ncn2)ncn1	23	60*
O=C(Nc1cccc(C(F)(F)F)c1)c1ccccc1O	nt	-5
CC(=O)Nc1ccc(NC(=O)c2csc(-c3cccc(N)c3)n2)cc1	14	2
CC(=O)c1cccc(-c2nc(NCCN3CCOCC3)c3[nH]cnc3n2)c1	9	-19
N[C@H]1CC[C@@H](C(=O)Nc2ccc3[nH]ncc3c2)C1	6	72*
O=C(Nc1ccc(N2CCOCC2)cc1)c1cccc(-n2ncc3c2CCN(C(=O)c2ccccc2)C3)c1	4	0
Cc1cc(Nc2ncc(Cl)c(Nc3ccccc3C(N)=O)n2)ccc1N1CCOCC1	-92	70*
Nc1ncnc2nc(-c3ccc(N4CCOCC4)nc3)[nH]c12	-5	-5
CCNc1nc(Nc2ccccc2)c2ncn(C(C)C)c2n1	15	57*
CC(=O)Nc1ccc(Nc2cc(C)nc(N3CCc4ccccc4C3)n2)cc1	8	-9
CCNc1cc(NC2CCN(Cc3ccccc3)CC2)ncn1	-6	2
CC(=O)Nc1ccc(Nc2nc(Nc3ccncn3)nc3c2ncn3C(C)C)cc1	4	55*
COc1cc(OC)nc(Oc2cccnc2/C=N/NC(=O)Nc2ccc(Cl)cc2)n1	nt	1
CC(C)N(CCNc1cc(N2CCN(Cc3ccc4c(c3)OCO4)CC2)nc(N)n1)C(C)C	-7	-3
COc1ccc(CCNc2ncnc3nc(Nc4cccc(N(C)C)c4)[nH]c23)cc1	26	22
Cc1ncn(-c2ccc(Nc3nccc(-c4ccc(C#N)c(N5CCOCC5)c4)n3)cc2)n1	1	-20
O=C1CCCN1CCCNc1nc(Nc2ccc(N3CCOCC3)cc2)nc2nc[nH]c12	3	54*
COc1cc(Nc2nc(NCc3ccccc3)c3[nH]cnc3n2)cc(OC)c1OC	-19	67*
SMILES	ASK1 inh	ULK1 primary
COc1cccc(CCC(=O)Nc2ccc(-c3cn[nH]c3)cc2N2CCC(N(C)C)CC2)c1	2	-1
COc1ccc(-c2nc(NCCN3CCOCC3)c3ncn(-c4ccsc4)c3n2)cc1	0	-19
c1cc(Nc2nc(NC3CC3)c3ncn(C4CCCCC4)c3n2)ncn1	-40	44*
CC(=O)c1cccc(-c2nc(C)cc(NCCO)n2)c1	-3	3
Cc1ncn(-c2ccc(Nc3ncc4cccc(-c5cn[nH]c5C)c4n3)cc2)n1	-21	55*
N#Cc1cc(-c2ccnc(Nc3cccc(CN4CCCCC4)c3)n2)cc(N2CCOCC2)c1	32	79*
COc1cc2nc(Nc3cccc(N(C)C)c3)nc(NCCOc3ccccc3)c2cc1OC	40*	-32
CCCNc1nc(Nc2cccc(N(C)C)c2)nc2c1ncn2Cc1ccc(C(F)(F)F)cc1	18	15
CC(=O)Nc1ccc(Nc2cc(Nc3ccncc3)ncn2)cc1	-2	79*
COc1cc(N2CCOCC2)ccc1Nc1cc(Nc2ccc(F)cc2OC)c(C(F)(F)F)cn1	18	26
O=C(NCCOc1ccccc1)c1ccnc(Nc2ncccn2)c1	-3	11
c1ccc(-n2cnc3c(Nc4ccc(N5CCOCC5)cc4)nc(N4CCOCC4)nc32)cc1	14	6
O=C1NC(=O)/C(=C\c2cc(Br)cc(Cl)c2O)S1	nt	44*
Cc1ncn(-c2ccc(Nc3ncc(Cl)c(-c4ccnn4C)n3)cc2)n1	-8	64*
FC(F)(F)c1ccc(Cn2cnc3c(Nc4ccc5c(c4)OCO5)nc(Nc4ccc(C(F)(F)F)cc4)nc32)cc1	13	-8
CN1CCN(c2ccc(Nc3cc(Nc4ccccc4C(N)=O)ccn3)cc2)CC1	7	40
